# Source: PubChem BioAssay (NCI)
# Compounds without any hit were thinned out: in the full panel of roughly 83,000, 20% have a hit.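 Negative percent growth values reflect cell death: -40 means 40% of the cells present at the start died, and -100 means all died.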 Unmarked numbers belong to inactive results. Calls of active or inactive are those of the source. The calls were made as follows: active = growth percent below 10; inactive = the rest.
# How the values were obtained:
# Experiment in all cases: NCI-60 one-dose screen, 48 h (100 = growth as untreated, 0 = no growth, -100 = all killed)
# Conditions in all cases: 10 µM unless noted
# [1] = system: SR leukemia
# [2] = system: RPMI-8226 leukemia
# [3] = system: OVCAR-8 ovarian
# [4] = system: OVCAR-5 ovarian
# [5] = system: OVCAR-4 ovarian
# [6] = system: SK-OV-3 ovarian
# [7] = system: IGROV1 ovarian
# [8] = system: OVCAR-3 ovarian
# [9] = system: HS 578T breast
# [10] = system: T-47D breast
# [11] = system: MDA-MB-435 melanoma
# [12] = system: SW-620 colon
# [13] = system: MCF7 breast
# [14] = system: HCT-116 colon
# [15] = system: HCC-2998 colon
# [16] = system: KM12 colon
# [17] = system: BT-549 breast
# [18] = system: NCI/ADR-RES ovarian
SMILES,growth [1],growth [2],growth [3],growth [4],growth [5],growth [6],growth [7],growth [8],growth [9],growth [10],growth [11],growth [12],growth [13] [%],growth [14],growth [15],growth [16],growth [17],growth [18] [%]
S=C(Sc1ccc(Cl)cc1)Sc1ccc(Cl)cc1,-46.5% (active),-46.6% (active),22.1%,60.1%,10.1%,109%,-49.8% (active),-64.7% (active),7.84% (active),-1.08% (active),19.6%,-68% (active),24,-68.4% (active),24.1%,41%,,
O=C(O)c1cc(I)ccc1O,103%,107%,109%,97.5%,107%,103%,114%,116%,111%,112%,100%,116%,95.7,111%,95.1%,108%,85.9%,
COCC(N)=O,98.3%,103%,108%,101%,120%,105%,114%,106%,103%,98.4%,105%,99.7%,,99%,110%,98.9%,93.2%,
C=CCC(OC(C)=O)c1ccc(OC)c(OC)c1 (stereo unspecified),35.3%,97.1%,96.7%,113%,118%,126%,96.6%,111%,,112%,110%,98%,,103%,,99%,116%,116
BrCc1cccc(C[P+](c2ccccc2)(c2ccccc2)c2ccccc2)c1,50.3%,22.6%,29.2%,81.2%,36.8%,90.2%,38.8%,14.2%,,28.2%,18%,25.4%,,22.2%,33.1%,30.2%,93.1%,111
Cc1cc(CO)c(O)c(CO)c1,77.8%,91%,105%,101%,122%,106%,108%,113%,,96.4%,106%,99.9%,,98.2%,96.8%,107%,94.7%,96.1
COC(=O)c1ccc([N+](=O)[O-])c(C)c1,79.8%,81.1%,108%,90.7%,101%,106%,93.1%,105%,,102%,101%,103%,91,95.6%,106%,99.8%,86.3%,108
COc1ccc(Br)c(C=O)c1,8.35% (active),22.2%,69.1%,93.1%,88.5%,103%,92.3%,74.2%,,69.9%,49.8%,,31.5,22.5%,86%,93.7%,76.6%,51.6
O=C1NCC2CCCC1C2 (stereo unspecified),110%,118%,99.3%,107%,103%,110%,107%,114%,,118%,112%,120%,,101%,93.1%,107%,98.3%,106
OCC1CCC(O)C(CO)N1 (stereo unspecified),101%,83.7%,112%,88.4%,94.6%,118%,110%,107%,,111%,102%,101%,92.6,102%,115%,103%,100%,118
COc1c(CNC(=O)CCl)cc2[nH]c(C)cc2c1CNC(=O)CCl,34.9%,58.5%,53%,96.7%,45.3%,70.3%,33.8%,30.9%,,59.2%,50.4%,55.1%,36,41.7%,,59.2%,58.9%,118
O=[N+]([O-])c1c(Cl)ncnc1Cl,96%,96.2%,104%,85.7%,103%,104%,117%,105%,,117%,,95.3%,95.2,115%,121%,102%,106%,118
CC1(C)OC2C(CO)OC(n3ccc(=O)[nH]c3=O)C2O1 (stereo unspecified),99.7%,103%,91.8%,104%,115%,99.3%,101%,107%,91.8%,89.4%,101%,96.3%,,98.2%,102%,102%,104%,
CN1CCN(C(=S)S)CC1,104%,102%,109%,106%,127%,111%,74.4%,115%,,93%,109%,114%,99.3,107%,107%,107%,108%,108
ON1CCCC1,90.3%,88.2%,103%,103%,107%,102%,108%,112%,,98.6%,107%,101%,95,97.4%,98.8%,110%,96.7%,102
CC(C)(C)CC1(C)NC(=O)NC1=O (stereo unspecified),134%,73.3%,109%,89.1%,106%,115%,125%,120%,105%,108%,114%,103%,100,101%,113%,106%,,
N#CC1(O)CCCCC1,91.6%,105%,94.3%,98.2%,126%,93.6%,101%,104%,,103%,99.3%,110%,,103%,93.3%,102%,93.9%,94
Cn1c(=O)c2[nH]c(CC(=O)O)nc2n(C)c1=O,99.3%,108%,102%,106%,118%,106%,103%,108%,107%,102%,112%,108%,,104%,101%,105%,107%,
N#C/C(=C\c1ccc2c(c1)OCO2)c1ccccc1,14.2%,74.8%,90.1%,79.6%,99.8%,87.3%,62.8%,79.4%,,61.4%,-1.53% (active),41.4%,,53.3%,76.4%,42.8%,65.2%,47.8
CC(=O)Nc1ncc(S(=O)(=O)c2ccc([N+](=O)[O-])cc2)s1,96.4%,100%,103%,109%,102%,94%,112%,120%,,91.4%,111%,101%,105,98.9%,128%,116%,108%,118
Oc1cccc(CNC2CCCCC2)c1,102%,104%,110%,108%,126%,109%,108%,119%,,113%,105%,116%,91.3,103%,102%,107%,112%,110

SMILES,growth [1],growth [2],growth [3],growth [4],growth [5],growth [6],growth [7],growth [8],growth [9],growth [10],growth [11],growth [12],growth [13] [%],growth [14],growth [15],growth [16],growth [17],growth [18] [%]
CNc1ccccc1C(N)=O,109%,110%,103%,117%,109%,107%,100%,114%,,98.1%,105%,,92.7,96.8%,106%,101%,101%,97.9
Cc1onc(-c2ccccc2Cl)c1C(=O)Cl,83.8%,99.9%,95.4%,103%,98%,99%,117%,127%,102%,99.5%,95.3%,103%,89,105%,102%,119%,117%,
CC(C)C(=O)OCCOc1ccc(C(C)(C)C)cc1,98.6%,97.7%,99.5%,103%,98.6%,108%,104%,107%,93.9%,,87.5%,92.2%,95.4,105%,111%,93.3%,,
CCCCOC(=O)c1ccc(NC(=O)CCl)cc1,-30.8% (active),19.5%,42.2%,101%,-53% (active),105%,-49.5% (active),-83.5% (active),79.9%,47.2%,75.9%,25.8%,22.8,4.07% (active),101%,84.7%,47.5%,
Cn1c(=O)c2[nH]c(CCCCC(=O)O)nc2n(C)c1=O,112%,91.2%,101%,112%,124%,113%,110%,113%,,113%,110%,101%,,106%,111%,106%,106%,108
O=C(CCl)Nc1ccccc1SCc1cc(Cl)cc2c1OCOC2,31.9%,94%,75.4%,101%,47.7%,80.8%,-43% (active),,102%,55.9%,24.1%,87.1%,55.6,78.9%,99.1%,96.8%,,101
OCCc1ccc(Cl)cc1,94.6%,101%,98.7%,97.8%,103%,100%,104%,,95%,,92.3%,105%,93.7,101%,110%,88.9%,,107
OCC(O)COc1ccc(Cl)cc1Cl (stereo unspecified),101%,102%,92.4%,101%,101%,91.7%,101%,,102%,81.5%,103%,114%,95.6,93%,98.3%,106%,101%,110
C/C=C/C1OCC(CC)C(CCC)O1 (stereo unspecified),102%,94.5%,103%,98.7%,110%,108%,104%,,107%,107%,107%,105%,,103%,124%,102%,108%,108
O=C(CCl)Oc1ccc([N+](=O)[O-])cc1,102%,103%,102%,107%,106%,133%,106%,,128%,105%,107%,113%,99.5,110%,102%,107%,,
O=C(Nc1cccc(Cl)c1)c1ccc(Cl)cc1Cl,81.4%,84.5%,97.4%,95.8%,107%,95%,107%,,92.7%,,89.1%,92.7%,83.3,89%,106%,85.1%,,103
NNc1ncccn1,98.2%,108%,108%,108%,101%,105%,111%,,91.5%,,91%,94.7%,101,98.1%,102%,101%,,104
Nc1ccc(F)c(Cl)c1F,101%,93.7%,108%,98.8%,112%,113%,116%,,96.4%,102%,109%,104%,102,94.9%,100%,108%,88.8%,105
O=Cc1ccc(F)cc1,111%,105%,103%,102%,106%,109%,95.2%,111%,,94.6%,97.9%,92.8%,,101%,104%,109%,,107
CCN(CC)c1ccc2nc3ccc(N=Nc4ccc(N(C)C)cc4)cc3[n+](-c3ccccc3)c2c1,-18.3% (active),-23.6% (active),5.08% (active),-58.2% (active),-100% (active),-8.27% (active),14.5%,-30.6% (active),,0.779% (active),-87.3% (active),-82.5% (active),,-70.3% (active),-69.7% (active),-64.3% (active),-23.3% (active),
ClCC(Cl)C1CCC(Cl)C(Cl)C1 (stereo unspecified),99.5%,100%,95.6%,105%,104%,100%,117%,,103%,100%,107%,105%,87.1,95.6%,101%,105%,103%,104
C[n+]1cc2cc3c(cc2c2ccccc21)OCO3,15.6%,40.3%,77.9%,74%,52.3%,46%,84.1%,,42.1%,39.8%,64.9%,56.5%,24.5,40.3%,54.7%,12.9%,20%,106
COc1ccc(/C=C\C(=O)/C=C/c2ccc(OC)cc2)cc1,17.7%,-20% (active),101%,107%,88.6%,104%,92.3%,85.1%,,80.1%,-30.4% (active),,11,-96.6% (active),-16% (active),4.59% (active),,99.2
CCOS(=O)(=O)c1ccc([N+](=O)[O-])cc1,88.2%,106%,104%,103%,101%,111%,105%,,108%,101%,107%,119%,103,106%,104%,108%,111%,105
c1ccc2[nH]c(Cc3nc4ccccc4[nH]3)nc2c1,100%,71.9%,112%,92%,96.5%,126%,92.2%,122%,,89.3%,101%,105%,84.9,89.8%,108%,97.6%,,110
